Assay outcomes (PubChem)
DT40 TDP1 CPT = growth inhibition of DT40 Tdp1-/-;hTDP1 cells with camptothecin (screen for TDP1 inhibitors); hit rate 12% among 420,000; Potency, µM (series often up to 46.2 µM), for inactives: top-dose activity change, negative = growth inhibition, hits mostly inhibitors; chicken DT40 Tdp1-/-;hTDP1 cells + 20 nM CPT, ATP luminescence, 48 h; note: potency is the fitted concentration of half-maximal effect; % is set by controls: 0 for no effect and ±100 for the full control effect; nearly all actives have a fitted effect of over 55% in size
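Chicken DT40 Tdp1-/- cells complemented with human TDP1, 400 cells/well, exposed to compounds plus 20 nM camptothecin for at least 48 h at 37 C; viability read as ATP content by CellTiter-Glo luminescence.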
IL1B secr inh = blocks inflammasome-driven IL-1 beta release. THP-1 LPS/ATP IL-1B secretion, AlphaLISA, 16 h; hits give low values. activity change, % at 57.5 µM. hit rate 4.7% among 360,000; in the data active = activity change below about -50%; inconclusive = mostly about -30% to -49%; note: % is set by controls: 0 for no effect and ±100 for the full control effect
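Secreted IL-1B measured by AlphaLISA bead assay after 16 h compound exposure of THP-1 cells; compounds (final up to 57.5 uM) added 1 h before LPS (250 ng/mL) and ATP (1.25 mM) stimulation; lower signal means less secretion.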
MCF10A rerep = DNA re-replication induction in MCF 10a cells; MCF 10A DNA re-replication, Hoechst nuclear intensity, 48 h; Potency, µM (top dose mostly 46.1 µM), without a hit: top-dose activity, positive = re-replication, usual class: activators; hit rate 2.9% among 350,000; note: potency is the fitted concentration of half-maximal effect; % of control where 0% means no effect; nearly all actives have a fitted effect of over 50% in size
SW480 rereplic = inducers of DNA re-replication in SW480 colon cancer cells; SW480 DNA re-replication, Hoechst DNA content imaging, 48 h; Potency, µM (doses to about 46.1 µM), for the others: at the highest dose re-replication activation, usual class: activators; hit rate 1.8% among 340,000; note: potency is the fitted concentration of half-maximal effect; % of control where 0% means no effect; nearly all actives have a fitted effect of over 55% in size
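Per well, 250 cells were exposed to pinned compound for 48 hr. Nuclear DNA was visualised with Hoechst (40 min, 37 C) and total object intensity recorded by fluorescence scanning.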
DT40 TDP1 no CPT = qHTS for Inhibitors of human tyrosyl-DNA phosphodiesterase 1 (TDP1): qHTS in cells in absence of CPT. DT40 Tdp1-/- hTDP1 cells, no CPT, ATP luminescence, 48 h. Potency, µM (top dose mostly 46.2 µM), without a hit: top-dose activity change, negative = growth inhibition, usual class: inhibitors. hit rate 15% among 420,000; note: potency is the fitted concentration of half-maximal effect; % is set by controls: 0 for no effect and ±100 for the full control effect; nearly all actives have a fitted effect of over 55% in size
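No-CPT arm: Tdp1-/-;hTDP1 DT40 cells (400/well) plus compounds, incubated ≥48 hr at 37 °C. Readout CellTiter-Glo luminescence.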
Chronic BCR inh = blocks chronic active B-cell receptor signaling; Potency, µM (highest dose often 46.1 µM), inactives show top-dose activity change, negative = inhibition, most hits filed as inhibitors; hit rate 0.05% among 340,000; AID 493014; ABC-DLBCL IkBa-CBG/CBR reporter, luminescence ratio, 4 h; active = well fitted inhibition curve with a large enough effect in the signal ratio, with a control signal flat, not every such curve was filed as active; inconclusive = small, poorly fitted or top-dose-only effect, or effect the other way, or a change in a side signal; the % refers to the signal ratio;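 note: potency is the fitted concentration of half-maximal effect; plate controls were basal doxycycline-induced cells for no effect and cells given 10 µM MG132 for full effect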
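TMD8 human ABC-DLBCL cells with doxycycline-inducible IκBα–green luciferase fusion and unfused red luciferase, in 0.5% FBS medium; compounds up to 46 uM, 4 h at 37C. Green/red luminescence ratio, filter-overlap corrected, fitted to concentration-response curves.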
An asterisk follows results filed as active; i = inactive; ? = inconclusive; . = no result given; [ ] = another dose, or the depositor's remark. An excerpt weighted towards active compounds, which were near 19% of everything screened. Unless noted, calls come from the whole dose curve; as a rule, active = well fitted curve in the direction sought with a large enough effect; inconclusive = small, poorly fitted or top-dose-only effect, or another doubt; inactive = no such curve, though single readings can be large; an effect the other way counts as inactive or inconclusive.

SMILES	DT40 TDP1 CPT	IL1B secr inh	MCF10A rerep	SW480 rereplic	DT40 TDP1 no CPT	Chronic BCR inh
O=C(N/N=C/c1sc(=O)n(Cc2ccc(Br)cc2)c1Cl)c1ccco1	?	-78*	18µM*	-30%	?	-8%
C[C@H]1CN=C(N(C)C)N1CC1CCC(C(C)(C)C)CC1 (some centres undefined)	13µM*	-8	?	-6%[9.22 µM]	12µM*	?
O=S(=O)(Cc1ccccc1)N1CCN(Cc2ccccc2)CC1	-30%	0	4%	-1%	-17%	?
N#Cc1ccc(CN(Nc2ccccc2)c2ccccc2)cc1	18µM*	49	.	.	21µM*	.
COc1ccc(-c2onc(C)c2C)cc1S(=O)(=O)Nc1cc(Cl)ccc1C	3.7µM*	.	.	.	3.7µM*	.
Cc1cccc(C(=O)N2CCCC(N3CCN(c4ccccc4)CC3)C2)n1 (centres undefined)	-20%	47	-1%	?	10%	6%
C=C(C)CSc1nnc(CCCCCNC(=O)OC(C)(C)C)o1	-29%	17	11%	-1%	?	-24%
COc1cc(NC(=O)CCc2c(C)nc3c(-c4ccc(F)cc4)c(C)nn3c2C)cc(OC)c1OC	5.2µM*	.	.	.	6.5µM*	.
COc1ccc(NC(=O)CSc2nc3cc(OC)c(OC)cc3c3nc(-c4ccccc4)nn23)cc1Cl	25%	.	.	.	-6%	.
COc1ccc(OC)c(NC(=O)Nc2c(O)ccc3ccccc23)c1	15µM*	4	?	25%	?	.
CCOc1ccc(-c2cccc(NC(=O)c3ccco3)c2)nn1	?	8	5%	3%	21µM*	2%
CC1=Nc2cc(C(=O)NCCCOC(C)C)ccc2Sc2ccccc21	16µM*	13	7.3µM*	?	21µM*	?
Cn1c(=O)n(Cc2ccc(Cl)cc2)c(=O)c2c1nc1n2CCN1Cc1ccco1	?	-1	7%	-1%	15µM*	1%
Cc1ccc(NS(=O)(=O)c2ccc3c(c2)[C@H]2C=CC[C@H]2[C@@H](c2ccc(F)cc2)N3)cc1C	8.2µM*	.	.	.	5.2µM*	.
COc1ccccc1CNC(=O)c1cc2c(C)nn(Cc3ccc(F)cc3)c2s1	?	-52*	3%	-5%	?	?
O=C(/C=C/c1ccccc1)Nc1ccc(Cl)cn1	2.6µM*	0	?	15µM*	3.3µM*	?
COC(=O)c1ccc(-n2c(/C=C/c3cc(OC)c(OC)c(OC)c3)nc3cc(Cl)ccc3c2=O)cc1	18µM*	.	.	.	15µM*	?
CCN(CC)c1ccc2cc(-c3nc(-c4ccc(OC)cc4)cs3)c(=O)oc2c1	?	82	?	1.8µM*	15µM*	?
CNC(=S)N1N=C(c2ccccc2)CC1c1ccccc1Cl (centres undefined)	?	27	?	10%	?	-7%
Cc1cc(-c2ccc(N=Nc3c(S(=O)(=O)O)cc4cc(S(=O)(=O)O)cc(N)c4c3O)c(C)c2)ccc1N=Nc1c(S(=O)(=O)O)cc2cc(S(=O)(=O)O)cc(N)c2c1O	9.4µM*	.	-16%	-14%	9.4µM*	?
CC1CCCCN1S(=O)(=O)c1ccc(C(=O)Nc2nnc(-c3ccco3)o2)cc1 (centres undefined)	15µM*	10	21%	?	26µM*	7%
Cc1nc(N)sc1-c1csc(Nc2cccc(C(=O)O)c2)n1	-6%	23	-6%	-4%	7%	?
CC(=O)OC1COC(OC(C)=O)CO1 (centres undefined)	-21%	21	-37%	-4%	-16%	.
CN(CCOc1ccccc1)C(=O)c1ccc(Cl)c(S(=O)(=O)N2CCCCC2)c1	?	-8	29%	2%	?	0%
O=C(O)CSc1nc(-c2ccc(Cl)cc2)nc2c1oc1ccccc12	?	37	23µM*	165%	?	-1%
SMILES	DT40 TDP1 CPT	IL1B secr inh	MCF10A rerep	SW480 rereplic	DT40 TDP1 no CPT	Chronic BCR inh
O=C(N/N=C/c1ccco1)c1cccc(N2CCCC2=O)c1	-16%	-5	1%	0%	-23%	?
C[C@](O)(C(=O)Nc1ccc(S(=O)(=O)c2ccccc2)cc1)C(F)(F)F	-4%	.	.	.	?	.
Cc1cc(N2CCOCC2)n2nc(-c3cccc(F)c3)cc2n1	-21%	30	?	4%	-9%	2%
COc1ccc2nc(Nc3nc(C)c(C(C)=O)s3)sc2c1	?	-27	?	16µM*	16µM*	?
Cc1cnc(C(=O)OCC(=O)NC(C)CCc2ccccc2)cn1 (centres undefined)	24%	8	-1%	-5%	20%	9%
C[C@@H]1C(c2cccc(Cl)c2)=NN(c2ccccc2)[C@H]1C(=O)N1CCOC1=O	?	-78*	?	18µM*	?	1%
O=c1[nH]c2cc(F)ccc2c2ccc(F)cc12	?	13	-4%	1%	-19%	.
CCOC(=O)CCCCC(=O)c1[nH]c(=O)[nH]c1CSCCO	7%	-84*	3%	-2%	3%	2%
Cn1c(=O)c(C(=O)NC2CCCCCC2)c(O)c2ccccc21	-6%	32	3%	9%	-17%	1%
CC(=O)N1CCc2cc(S(=O)(=O)CCC(=O)N3CCN(c4cc(C)ccc4C)CC3)ccc21	?	-14	6%	4%	21µM*	0%
CN(C)S(=O)(=O)c1ccc(C(=O)N2CC(=O)Nc3ccc(F)cc3C2c2ccc(F)cc2)cc1 (centres undefined)	-1%	-3	-7%	-10%	-3%	1%
CCc1nc2c(OCc3ccc(Cl)cc3Cl)cccn2c1N(C)C(=O)C1CC1	?	-12	.	.	?	.
Cc1cccc(C)c1NC(=O)c1nc(S(=O)(=O)Cc2ccccc2F)ncc1Cl	1.3µM*	.	.	.	5µM*	.
CC(=O)Nc1ccc(OCC(O)Cn2cnc3ccccc32)cc1 (centres undefined)	-22%	-1	4%	-1%	-20%	-8%
CC(C)(O)C#Cc1ccc(N2C(c3ccsc3)=Cc3ccc(F)cc3C2c2c[nH]c3ccccc23)cc1 (centres undefined)	?	-26	.	.	18µM*	.
Cc1csc(=O)n1CCC(=O)OCC(=O)NNC(=O)c1ccccc1	3%	6	0%	-10%	-4%	0%
Cc1nc(-c2ccc(S(=O)(=O)Nc3cc(Cl)ccc3C)cc2)co1	-27%	.	.	.	?	.
Cc1ccc(C)c(-n2c3nc(=O)n(C)c(=O)c-3cc3ccccc32)c1	-5%	12	15µM*	1%	?	5%
CCOC(=O)c1[nH]c(=O)[nH]c1CSc1ccccn1	-7%	-3	3%	-5%	0%	-6%
